About 8,800 targets were measured; listed, in parts, are those with a hit and a random draw of the rest. About 0.5% of all pairs of compound and target were hits.
Columns and labels:
Test in all cases: log2 fold change, soluble protein after heating vs DMSO (PISA); higher = thermal stabilisation; K562 lysate, 10 uM; active = over 0.2 and 3.5 SD of the protein, either way, in both replicates (recomputed)
nilotinib = compound: Cc1cn(-c2cc(NC(=O)c3ccc(C)c(Nc4nccc(-c5cccnc5)n4)c3)cc(C(F)(F)F)c2)cn1 [nilotinib]
In short: (§1)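 Quantification was by TMTpro 16plex LC-MS/MS with equalised channel sums, applied to the supernatant after 21,000xg for 90 min. Samples were crude K562 extract at 1 mg/mL protein in PBS pH 7.4 with 1 mM MgCl2, treated with 10 μM compound for 30 min, heated for 3 min across 48°C-58°C, pooled and brought to 0.5% NP-40 at 4°C. Values are log-two fold changes in thermal stability relative to solvent controls, from duplicates.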

[1] = compound: Cc1nc(Nc2n[nH]c3c2CN(C(=O)N[C@H](CN(C)C)c2ccccc2)C3(C)C)c2sccc2n1
In short: as §1

dasatinib = compound: Cc1nc(Nc2ncc(C(=O)Nc3c(C)cccc3Cl)s2)cc(N2CCN(CCO)CC2)n1 [dasatinib]
In short: as §1

[2] = compound: Cc1ncc(-c2ccnc(Nc3ccc(S(C)(=O)=O)cc3)n2)n1C(C)C
In short: as §1

[3] = compound: Cn1cc(-c2ccc3c(c2)CCN3C(=O)Cc2cccc(C(F)(F)F)c2)c2c(N)ncnc21
In short: as §1

quisinostat = compound: Cn1cc(CNCC2CCN(c3ncc(C(=O)NO)cn3)CC2)c2ccccc21 [quisinostat]
In short: as §1

tipifarnib = compound: Cn1cncc1[C@@](N)(c1ccc(Cl)cc1)c1ccc2c(c1)c(-c1cccc(Cl)c1)cc(=O)n2C [tipifarnib]
In short: as §1

[4] = compound: NC(=O)Nc1cc(-c2cccc(F)c2)sc1C(=O)N[C@H]1CCCNC1
In short: as §1

[5] = compound: NC(=O)c1cnc(N[C@@H]2CCCC[C@@H]2N)nc1Nc1cccc(-n2nccn2)c1
In short: as §1

[6] = compound: NC1(c2ccc(-c3nc4ccn5c(=O)[nH]nc5c4cc3-c3ccccc3)cc2)CCC1
In short: as §1

[7] = compound: NCC(=O)Nc1ccc(-n2nc(C(F)(F)F)cc2-c2ccc3c(ccc4ccccc43)c2)cc1
In short: as §1

vorinostat = compound: O=C(CCCCCCC(=O)Nc1ccccc1)NO [vorinostat]
In short: as §1

silmitasertib = compound: O=C(O)c1ccc2c(c1)nc(Nc1cccc(Cl)c1)c1ccncc12 [silmitasertib]
In short: as §1

[8] = compound: O=C1NC(=O)C(c2cnc3ccccn23)=C1c1cn2c3c(cc(F)cc13)CN(C(=O)N1CCCCC1)CC2
In short: as §1

entospletinib = compound: c1cn2cc(-c3ccc4cn[nH]c4c3)nc(Nc3ccc(N4CCOCC4)cc3)c2n1 [entospletinib]
In short: as §1

Measured: log2 fold change

MCCC1 (UniProt Q96RQ3)
inactive: nilotinib -0.025 | [1] 0.002 | dasatinib -0.103 | [2] 0.027 | [3] 0.008 | quisinostat -0.049 | tipifarnib 0.031 | [4] 0.035 | [5] 0.008 | [6] -0.045 | [7] 0.028 | silmitasertib 0.02 | [8] -0.003 | entospletinib 0.023
active: vorinostat -0.292

MAP4 isoform 5 (UniProt P27816)
inactive: nilotinib -0.168 | [1] -0.029 | dasatinib -0.371 | [2] 0.291 | [3] 0.029 | quisinostat -0.036 | tipifarnib -0.101 | [4] 0.03 | [5] -0.02 | [6] -0.213 | [7] 0.001 | vorinostat 0.359 | silmitasertib 0.074 | [8] 0.087 | entospletinib 0.063

MCMBP (UniProt Q9BTE3)
Chain of UniProt Q9BTE3 (Q9BTE3 whole entry, looked up): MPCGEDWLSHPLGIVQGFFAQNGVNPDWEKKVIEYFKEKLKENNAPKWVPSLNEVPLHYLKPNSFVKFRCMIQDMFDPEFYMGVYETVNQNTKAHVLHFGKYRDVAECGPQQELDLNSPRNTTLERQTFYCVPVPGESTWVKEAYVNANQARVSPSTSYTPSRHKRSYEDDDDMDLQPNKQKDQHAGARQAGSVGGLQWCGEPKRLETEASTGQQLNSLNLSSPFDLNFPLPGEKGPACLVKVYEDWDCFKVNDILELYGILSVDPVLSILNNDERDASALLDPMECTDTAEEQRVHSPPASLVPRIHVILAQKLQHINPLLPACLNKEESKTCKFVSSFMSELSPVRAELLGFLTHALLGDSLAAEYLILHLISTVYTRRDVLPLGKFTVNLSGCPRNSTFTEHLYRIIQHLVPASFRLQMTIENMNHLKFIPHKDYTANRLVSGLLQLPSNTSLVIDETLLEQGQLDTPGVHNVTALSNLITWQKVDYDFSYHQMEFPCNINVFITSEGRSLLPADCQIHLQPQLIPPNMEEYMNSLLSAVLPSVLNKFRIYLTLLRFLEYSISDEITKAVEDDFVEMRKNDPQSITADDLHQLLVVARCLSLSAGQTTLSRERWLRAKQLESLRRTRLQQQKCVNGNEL
active: vorinostat -0.415
inactive: nilotinib -0.01 | [1] -0.008 | dasatinib -0.031 | [2] -0.028 | [3] 0.008 | quisinostat -0.039 | tipifarnib 0.024 | [4] 0.039 | [5] 0.014 | [6] -0.033 | [7] -0.01 | silmitasertib 0.028 | [8] -0.013 | entospletinib -0.007

KIF14 (UniProt Q15058)
inactive: nilotinib 0.003 | [1] 0.042 | dasatinib -0.035 | [2] 0.033 | [3] 0.007 | quisinostat -0.139 | tipifarnib -0.046 | [4] 0 | [5] 0.001 | [6] -0.024 | [7] 0.082 | silmitasertib -0.016 | [8] -0.019 | entospletinib -0.055
active: vorinostat -0.286

MED8 isoform 2 (UniProt Q96G25)
Chain of UniProt Q96G25 (Q96G25 whole entry, looked up): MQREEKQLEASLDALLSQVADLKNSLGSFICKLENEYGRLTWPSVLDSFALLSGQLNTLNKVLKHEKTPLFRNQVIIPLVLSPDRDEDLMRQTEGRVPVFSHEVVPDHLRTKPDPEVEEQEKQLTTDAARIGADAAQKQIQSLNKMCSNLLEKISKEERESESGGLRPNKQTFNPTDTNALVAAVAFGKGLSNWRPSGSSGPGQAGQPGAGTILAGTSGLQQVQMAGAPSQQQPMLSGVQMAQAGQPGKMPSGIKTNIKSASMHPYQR
inactive: nilotinib 0.084 | [1] -0.033 | dasatinib -0.017 | [2] -0.007 | [3] 0.044 | quisinostat -0.043 | tipifarnib 0.081 | [4] -0.005 | [5] 0.016 | [6] 0.024 | [7] 0.019 | vorinostat 0.037 | silmitasertib -0.012 | [8] -0.026 | entospletinib 0

MAP4K4 isoform 3 (UniProt O95819)
inactive: nilotinib -0.108 | [1] 0.03 | dasatinib -0.103 | [2] 0.002 | [3] 0.006 | quisinostat -0.103 | tipifarnib 0.038 | [5] 0.02 | [6] -0.032 | [7] 0.041 | vorinostat -0.145 | silmitasertib 0.045 | entospletinib 0.178
active: [4] 0.27

MIF4GD isoform 3 (UniProt A9UHW6)
Chain of UniProt A9UHW6 (A9UHW6 whole entry, looked up): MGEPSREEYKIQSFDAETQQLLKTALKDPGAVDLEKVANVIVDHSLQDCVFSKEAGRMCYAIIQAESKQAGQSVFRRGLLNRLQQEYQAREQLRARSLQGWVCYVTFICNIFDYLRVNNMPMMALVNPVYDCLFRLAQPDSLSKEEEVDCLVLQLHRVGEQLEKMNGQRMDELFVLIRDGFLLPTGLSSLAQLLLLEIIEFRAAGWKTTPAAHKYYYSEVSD
inactive: nilotinib -0.036 | [1] 0.031 | dasatinib 0.056 | [2] -0.015 | [3] 0.039 | quisinostat -0.04 | tipifarnib 0.016 | [4] 0.052 | [5] -0.032 | [6] -0.007 | [7] 0.008 | silmitasertib 0.018 | [8] -0.012 | entospletinib -0.032
active: vorinostat -0.232

MCUB (UniProt Q9NWR8)
Chain of UniProt Q9NWR8 (Q9NWR8 whole entry, looked up): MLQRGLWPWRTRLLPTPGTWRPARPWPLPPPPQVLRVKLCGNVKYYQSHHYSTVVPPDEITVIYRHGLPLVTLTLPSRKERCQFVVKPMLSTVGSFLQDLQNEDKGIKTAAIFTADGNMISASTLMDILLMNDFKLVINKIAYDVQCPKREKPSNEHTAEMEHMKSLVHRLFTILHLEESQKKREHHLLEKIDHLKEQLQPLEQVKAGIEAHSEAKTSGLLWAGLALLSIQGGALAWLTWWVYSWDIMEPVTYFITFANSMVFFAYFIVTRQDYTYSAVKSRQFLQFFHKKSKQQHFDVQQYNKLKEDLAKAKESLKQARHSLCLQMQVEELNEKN
inactive: nilotinib -0.142 | [1] 0.119 | dasatinib 0.075 | [2] -0.12 | [3] 0.122 | quisinostat -0.262 | tipifarnib -0.112 | [4] 0.143 | [5] -0.008 | [6] -0.014 | vorinostat 0.129 | silmitasertib 0.057 | [8] 0.027

MED28 (UniProt Q9H204)
Chain of UniProt Q9H204 (Q9H204 whole entry, looked up): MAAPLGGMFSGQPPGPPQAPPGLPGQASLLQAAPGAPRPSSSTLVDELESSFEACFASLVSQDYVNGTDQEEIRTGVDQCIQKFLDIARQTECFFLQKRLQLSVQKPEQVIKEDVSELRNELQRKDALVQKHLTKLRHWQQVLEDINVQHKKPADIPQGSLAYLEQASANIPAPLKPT
inactive: nilotinib 0.053 | [1] 0.053 | dasatinib -0.004 | [2] 0.053 | [3] -0.006 | quisinostat -0.007 | tipifarnib 0.015 | [4] -0.013 | [5] -0.005 | [6] -0.014 | vorinostat -0.219 | silmitasertib 0.003 | [8] 0.09

LDAH isoform 2 (UniProt Q9H6V9)
Chain of UniProt Q9H6V9 (Q9H6V9 whole entry, looked up): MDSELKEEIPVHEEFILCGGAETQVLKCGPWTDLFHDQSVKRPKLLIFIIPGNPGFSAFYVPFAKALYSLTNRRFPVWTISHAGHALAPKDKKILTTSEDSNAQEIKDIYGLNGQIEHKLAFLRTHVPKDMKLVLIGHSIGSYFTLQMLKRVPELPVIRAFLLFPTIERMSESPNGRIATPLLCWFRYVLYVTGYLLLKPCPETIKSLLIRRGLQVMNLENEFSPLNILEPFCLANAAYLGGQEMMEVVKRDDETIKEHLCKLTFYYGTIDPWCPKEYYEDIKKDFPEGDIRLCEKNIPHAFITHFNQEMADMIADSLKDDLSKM
active: [6] 0.307
inactive: nilotinib -0.062 | [1] 0.023 | dasatinib -0.071 | [2] -0.003 | [3] 0.017 | quisinostat -0.022 | tipifarnib -0.077 | [4] 0.037 | [5] -0.009 | [7] -0.017 | vorinostat -0.13 | silmitasertib 0.064 | [8] 0.033 | entospletinib -0.029

MARK1 (UniProt Q9P0L2)
inactive: nilotinib 0.035 | [1] -0.113 | dasatinib -0.123 | [2] -0.019 | [3] 0.003 | quisinostat 0.092 | tipifarnib 0.023 | [4] -0.083 | [5] -0.03 | [6] -0.072 | [7] 0.017 | vorinostat -0.225 | [8] -0.059 | entospletinib 0.049
active: silmitasertib 0.485

LGALS3BP (UniProt Q08380)
Chain of UniProt Q08380 (Q08380 whole entry, looked up): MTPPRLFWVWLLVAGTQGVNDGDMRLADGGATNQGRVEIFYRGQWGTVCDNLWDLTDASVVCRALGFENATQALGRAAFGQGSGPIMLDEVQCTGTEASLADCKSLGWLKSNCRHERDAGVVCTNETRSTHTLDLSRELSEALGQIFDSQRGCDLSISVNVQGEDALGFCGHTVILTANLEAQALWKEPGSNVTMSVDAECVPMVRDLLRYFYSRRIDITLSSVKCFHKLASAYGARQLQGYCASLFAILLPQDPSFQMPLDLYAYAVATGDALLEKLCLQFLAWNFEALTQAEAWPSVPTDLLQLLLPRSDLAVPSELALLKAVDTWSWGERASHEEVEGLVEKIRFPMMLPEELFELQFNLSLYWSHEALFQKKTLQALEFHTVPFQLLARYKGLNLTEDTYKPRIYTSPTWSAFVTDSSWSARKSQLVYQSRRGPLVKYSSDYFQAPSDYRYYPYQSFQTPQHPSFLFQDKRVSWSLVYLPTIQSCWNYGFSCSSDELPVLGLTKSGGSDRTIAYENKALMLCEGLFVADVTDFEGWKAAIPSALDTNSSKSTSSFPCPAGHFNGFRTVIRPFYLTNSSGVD
inactive: nilotinib -0.056 | [1] 0.06 | dasatinib 0.339 | [2] -0.043 | [3] -0.128 | quisinostat -0.007 | tipifarnib -0.123 | [4] 0.111 | [5] 0.125 | [6] 0.137 | [7] 0.153 | vorinostat 0.176 | silmitasertib -0.121 | [8] 0.113 | entospletinib -0.129

MED12 isoform 2 (UniProt Q93074)
active: vorinostat -0.466
inactive: nilotinib -0.017 | [1] -0.025 | dasatinib -0.024 | [2] -0.009 | [3] 0.01 | quisinostat -0.05 | tipifarnib 0.005 | [4] 0.034 | [5] 0.019 | [6] 0.002 | [7] 0.003 | silmitasertib -0.044 | [8] -0.008 | entospletinib -0.012

MGST1 (UniProt P10620)
Chain of UniProt P10620 (P10620 whole entry, looked up): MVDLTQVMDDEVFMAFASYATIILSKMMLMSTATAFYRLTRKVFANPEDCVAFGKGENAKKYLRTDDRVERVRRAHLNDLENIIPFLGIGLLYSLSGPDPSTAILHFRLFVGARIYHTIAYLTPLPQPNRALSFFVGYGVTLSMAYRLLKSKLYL
inactive: nilotinib 0.033 | [1] -0.002 | dasatinib -0.012 | [2] -0.017 | [3] 0.014 | quisinostat -0.029 | tipifarnib 0.02 | [4] 0.085 | [5] -0.007 | [6] -0.012 | [7] -0.013 | vorinostat 0.037 | silmitasertib -0.013 | [8] 0.031 | entospletinib -0.01

MARCHF6 (UniProt O60337)
Chain of UniProt O60337 (O60337 whole entry, looked up): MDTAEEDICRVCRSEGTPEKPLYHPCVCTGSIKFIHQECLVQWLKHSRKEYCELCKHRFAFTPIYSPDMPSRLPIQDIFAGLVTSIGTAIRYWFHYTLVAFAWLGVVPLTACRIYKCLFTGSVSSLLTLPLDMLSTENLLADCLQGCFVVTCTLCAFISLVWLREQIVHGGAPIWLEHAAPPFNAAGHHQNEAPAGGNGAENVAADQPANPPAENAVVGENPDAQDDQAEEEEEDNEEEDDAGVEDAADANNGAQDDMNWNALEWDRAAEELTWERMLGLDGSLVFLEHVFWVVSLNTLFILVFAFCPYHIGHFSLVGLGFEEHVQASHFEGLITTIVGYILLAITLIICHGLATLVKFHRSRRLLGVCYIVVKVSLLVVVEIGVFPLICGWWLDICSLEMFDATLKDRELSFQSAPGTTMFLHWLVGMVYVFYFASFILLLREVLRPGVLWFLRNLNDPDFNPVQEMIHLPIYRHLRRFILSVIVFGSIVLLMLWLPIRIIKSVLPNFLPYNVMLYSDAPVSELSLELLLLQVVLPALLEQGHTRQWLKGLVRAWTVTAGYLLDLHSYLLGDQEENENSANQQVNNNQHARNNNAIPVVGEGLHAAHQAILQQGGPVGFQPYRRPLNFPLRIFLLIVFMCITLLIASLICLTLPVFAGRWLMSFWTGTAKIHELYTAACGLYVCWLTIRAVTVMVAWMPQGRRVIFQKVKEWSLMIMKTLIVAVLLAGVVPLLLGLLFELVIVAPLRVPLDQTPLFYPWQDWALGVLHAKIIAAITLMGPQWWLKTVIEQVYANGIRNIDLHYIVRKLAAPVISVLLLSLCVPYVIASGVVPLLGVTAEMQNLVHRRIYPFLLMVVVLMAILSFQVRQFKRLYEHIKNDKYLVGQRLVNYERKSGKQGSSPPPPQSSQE
inactive: nilotinib 0.164 | [1] -0.024 | dasatinib -0.136 | [2] 0.04 | [3] -0.169 | quisinostat -0.085 | tipifarnib -0.179 | [4] -0.025 | [5] -0.023 | [6] -0.008 | [7] 0 | vorinostat 0.057 | silmitasertib -0.037 | [8] -0.06 | entospletinib -0.028

KIF21A (UniProt H0YI78)
inactive: nilotinib 0.067 | [1] -0.005 | dasatinib 0.044 | [2] 0.143 | [3] 0.055 | tipifarnib -0.069 | [5] 0.104 | [6] 0.082 | vorinostat -0.113 | silmitasertib -0.016

KRI1 (UniProt Q8N9T8)
active: vorinostat -0.285
inactive: nilotinib -0.099 | [1] 0.02 | dasatinib -0.025 | [2] 0 | [3] -0.014 | quisinostat -0.125 | tipifarnib -0.073 | [4] -0.006 | [6] 0.06 | [7] 0.085 | silmitasertib -0.023 | [8] -0.007 | entospletinib -0.07

MPP5 (UniProt Q8N3R9)
Chain of UniProt Q8N3R9 (Q8N3R9 whole entry, looked up): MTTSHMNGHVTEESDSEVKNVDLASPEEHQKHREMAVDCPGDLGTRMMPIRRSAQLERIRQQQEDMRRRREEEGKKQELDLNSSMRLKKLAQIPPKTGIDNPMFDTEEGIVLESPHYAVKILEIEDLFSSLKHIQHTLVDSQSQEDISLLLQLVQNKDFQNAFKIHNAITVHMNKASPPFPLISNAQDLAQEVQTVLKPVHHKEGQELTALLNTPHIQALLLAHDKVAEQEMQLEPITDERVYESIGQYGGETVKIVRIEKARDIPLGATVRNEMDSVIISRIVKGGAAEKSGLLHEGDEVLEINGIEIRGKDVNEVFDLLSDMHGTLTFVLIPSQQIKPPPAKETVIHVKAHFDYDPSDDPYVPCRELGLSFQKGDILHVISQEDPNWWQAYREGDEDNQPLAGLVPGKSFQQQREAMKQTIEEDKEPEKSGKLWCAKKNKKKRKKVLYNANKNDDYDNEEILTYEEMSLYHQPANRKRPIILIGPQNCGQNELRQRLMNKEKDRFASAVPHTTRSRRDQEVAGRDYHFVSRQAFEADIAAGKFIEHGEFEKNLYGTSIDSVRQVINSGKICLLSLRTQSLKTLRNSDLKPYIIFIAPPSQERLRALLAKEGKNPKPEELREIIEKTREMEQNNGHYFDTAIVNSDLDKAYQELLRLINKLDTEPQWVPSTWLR
inactive: nilotinib 0.015 | [1] -0.013 | dasatinib 0.028 | [2] -0.069 | [3] 0.009 | quisinostat -0.052 | tipifarnib 0.142 | [4] 0.002 | [6] -0.053 | [7] 0.015 | vorinostat 0.016 | silmitasertib -0.1 | [8] 0 | entospletinib 0.013

LRRC7 (UniProt Q96NW7)
inactive: dasatinib 0.059 | [3] -0.043 | quisinostat 0.128 | [4] -0.009 | [5] 0.069 | [7] -0.097 | [8] -0.012 | entospletinib -0.108

KIFC3 isoform 6 (UniProt Q9BVG8)
inactive: dasatinib -0.055 | [3] -0.146 | quisinostat -0.189 | [4] 0.079 | [6] -0.213 | [7] 0.03 | vorinostat -0.025 | silmitasertib -0.124 | [8] 0.119 | entospletinib -0.063

LYN isoform 2 (UniProt P07948)
Chain of UniProt P07948 (P07948 whole entry, looked up): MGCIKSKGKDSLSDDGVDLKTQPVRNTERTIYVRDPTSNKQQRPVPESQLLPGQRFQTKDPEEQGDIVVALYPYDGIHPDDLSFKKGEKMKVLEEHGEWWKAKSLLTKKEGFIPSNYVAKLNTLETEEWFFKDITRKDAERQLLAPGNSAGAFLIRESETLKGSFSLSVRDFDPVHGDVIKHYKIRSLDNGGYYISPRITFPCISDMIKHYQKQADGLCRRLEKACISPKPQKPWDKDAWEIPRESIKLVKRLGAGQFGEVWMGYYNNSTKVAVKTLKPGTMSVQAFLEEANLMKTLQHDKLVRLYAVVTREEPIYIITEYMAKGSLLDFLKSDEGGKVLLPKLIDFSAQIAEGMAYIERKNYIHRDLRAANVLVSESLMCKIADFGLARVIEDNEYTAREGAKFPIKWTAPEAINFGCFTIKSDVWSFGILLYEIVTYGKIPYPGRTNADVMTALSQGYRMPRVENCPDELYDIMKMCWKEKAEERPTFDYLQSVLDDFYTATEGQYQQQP
inactive: nilotinib 0.125 | [1] 0.143 | dasatinib 0.438 | [2] 0.257 | [3] 0.061 | quisinostat -0.111 | tipifarnib -0.615 | [4] 0.748 | [6] -0.053 | vorinostat -0.118 | silmitasertib 0.049 | [8] -0.31 | entospletinib 0.129

LEPROT (UniProt O15243)
Chain of UniProt O15243 (O15243 whole entry, looked up): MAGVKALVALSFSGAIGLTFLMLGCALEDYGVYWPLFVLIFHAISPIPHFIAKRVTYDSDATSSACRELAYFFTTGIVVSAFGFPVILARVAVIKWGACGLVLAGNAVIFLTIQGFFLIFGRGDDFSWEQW
inactive: quisinostat -0.089 | [4] 0.092 | [5] -0.147 | [6] 0.024 | silmitasertib 0.167 | [8] -0.007 | entospletinib 0.115
active: vorinostat -0.641

MAP4K2 (UniProt Q12851)
inactive: dasatinib 0.511 | [3] 0.123 | quisinostat -0.193 | [5] 0.159 | [6] -0.062 | [7] 0.03 | vorinostat -0.263 | silmitasertib 0.064 | [8] -0.104 | entospletinib 0.15
active: [4] 0.965

From the supplement of paper PMC10849652
